According to PubChem BioAssay (Tox21):
Several values for one entry are separate records, joined by “and”; a condition that tells them apart may be missing. Equal values may be shown once. Unmarked numbers belong to inactive results. A call without a number means that no potency is given here. Activity calls are given as the source filed them. Calls follow the shape of the dose curve; as a rule, active = well fitted curve in the direction sought with a large enough effect in the repeat runs; inconclusive = weak or mixed curves; inactive = flat fitted curve, though single readings scatter.

Assay: qHTS assay to test for compound auto fluorescence at 535 nm (green) in HepG2 cells (AID 720675)
Conditions: green autofluorescence 485/535 nm, 1 h; series mostly up to 91.3 µM

Row | Compound | Potency | fluorescence, % of fluorescein control
1 | c1cc(-c2ccncc2)ccn1 | inactive | –
2 | CCCCNS(=O)(=O)c1ccccc1 | inactive | –
3 | CC(=O)Oc1ccccc1C(=O)Nc1ncc([N+](=O)[O-])s1 | inactive | –
4 | C#C[C@]1(O)CC[C@H]2[C@@H]3CCc4cc(OC)ccc4[C@H]3CC[C@@]21C | inactive | –
5 | c1ccc2c(c1)c1cccc3ccc4cccc2c4c31 | inactive | –
6 | O=C(OCc1ccccc1)c1ccccc1O | inactive | –
7 | Cc1cccc([N+](=O)[O-])c1C | inactive | –
8 | Nc1ncn([C@@H]2O[C@H](CO)[C@@H](O)[C@H]2O)c(=O)n1 | inactive | –
9 | CC(=O)C1(C)CC2=C(CCCC2(C)C)CC1C (centres undefined) | inactive | –
10 | Cc1[nH]c(=O)c(C#N)cc1-c1ccncc1 | inactive | –
11 | CC(C)=CCC/C(C)=C\CO | inactive | –
12 | COC(=O)CCC(=O)OC | inactive | –
13 | CCC(C)CO (centres undefined) | inactive | –
14 | Cc1cccc(C(=O)O)c1 | inactive | –
15 | C[C@]12CC[C@H]3[C@@H](CCC4=CC(=O)CC[C@@]43C)[C@@H]1CC[C@@H]2C(=O)CO | inactive | –
16 | O=C1c2cccc(O)c2C(=O)c2c(O)cccc21 | inactive | –
17 | O=C(c1ccc(OCCN2CCCCC2)cc1)c1c(-c2ccc(O)cc2)sc2cc(O)ccc12 | inactive | –
18 | CNCCCC12CCC(c3ccccc31)c1ccccc12 | inactive | –
19 | CCOCCOCCO | inactive | –
20 | Cc1c(OCC(F)(F)F)ccnc1CS(=O)c1nc2ccccc2[nH]1 (centres undefined) | inactive | –

Row | Compound | Potency | fluorescence, % of fluorescein control
21 | C[Si](C)(C)O[Si](C)(C)C | inactive | –
22 | C#C[C@]1(O)CC[C@H]2[C@@H]3CCC4=Cc5oncc5C[C@]4(C)[C@H]3CC[C@@]21C | inactive | –
23 | OC(CCl)CCl | inactive | –
24 | CC(=O)CC/C=C(\C)CCC=C(C)C | inactive | –
25 | CC(=O)c1ccccn1 | inactive | –
26 | C[C@]12CCC(=O)C=C1CC[C@@H]1[C@@H]2C(=O)C[C@@]2(C)[C@H]1CC[C@]2(O)C(=O)CO | inactive | –
27 | CC(C)OB(OC(C)C)OC(C)C | inactive | –
28 | CC(C)CC(C)(O)C#CC(C)(O)CC(C)C (centres undefined) | inactive | –
29 | C=CC(C)(CCC=C(C)C)OC(C)=O (centres undefined) | inactive | –
30 | c1ccc2c(c1)Oc1ccccc1S2 | inactive | –
31 | CC(C)OC=O | inactive | –
32 | O=C=Nc1ccc(Cc2ccc(N=C=O)cc2)cc1 | inactive | –
33 | OCCO | inactive | –
34 | CC1=CCC(C(C)(C)O)CC1 (centres undefined) | inactive | –
35 | C=C(C)C(=O)OCCOC(=O)C(=C)C | inactive | –
36 | Brc1cc(Oc2cc(Br)c(Br)c(Br)c2Br)c(Br)c(Br)c1Br | inactive | –
37 | NNc1ccc(C(=O)O)cc1 | inactive | –
38 | CN(C)c1nc(N(C)C)nc(N(C)C)n1 | – | -0.0062% [at 18.6 µM] and 0.0151% [at 3.72 µM]
39 | CCCCCCCCCCCO | inactive | –
